# About 50,000 (12%) of roughly 420,000 compounds were called active. About 26% were inconclusive and are not listed. For the sample, actives were picked, then their nearest neighbours and some compounds at random. A number with no mark means an inactive call. Calls follow the shape of the dose curve; as a rule, active = well fitted inhibition curve with a large enough effect; inconclusive = small, poorly fitted or top-dose-only effect; inactive = flat fitted curve, though single readings scatter.
# Test: qHTS for Inhibitors of human tyrosyl-DNA phosphodiesterase 1 (TDP1): qHTS in cells in presence of CPT; also: nearly all actives have a fitted effect of over 55% in size
# Conditions: chicken DT40 Tdp1-/-;hTDP1 cells + 20 nM CPT, ATP luminescence, 48 h; series mostly up to 46.2 µM; activity change, negative = growth inhibition: at the top concentration
# In short: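 Chicken DT40 Tdp1-/- cells complemented with human TDP1, 400 cells/well, exposed to compounds plus 20 nM camptothecin for at least 48 h at 37 C; viability read as ATP content by CellTiter-Glo luminescence.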
# % is scaled to controls: 0 for no effect and ±100 for the full control effect; potency is read from the fitted curve at half-maximal effect.
SMILES,"activity change, negative = growth inhibition",Potency
CC(O)c1ccc(OCCN(C)c2ccccn2)cc1 (centres undefined),4.7%,
CNC(=O)COC(=O)c1cc(-c2ccc(OC)cc2)nc2ccccc12,-3.71%,
COc1ccc(CCNC(=O)COC(=O)c2ncc(Cl)c(Cl)c2Cl)cc1OC,-11.5%,
Cc1cccc(-n2nc3c(c2NC(=O)c2ccc(Br)o2)CSC3)c1C,-18.8%,
CCOC(=O)c1cc(OC(=O)c2ccccc2Cl)n(-c2ccccc2)n1,-13.5%,
Cc1ccc(S(=O)(=O)n2cccc2CO)cc1,-23.8%,
Cc1ccc(S(=O)(=O)N2CCN(C(=O)Cc3sc(C)nc3-c3ccc(F)cc3)CC2)c(C)c1,,18.4 µM (active)
COc1ccccc1CNC(=O)[C@@H]1CCCN1C(=O)[C@@H]1Cc2ccccc2CN1C(=O)OC(C)(C)C,,18.4 µM (active)
CSC1=N/C(=C\C=C\c2cccs2)C(=O)S1,,14.6 µM (active)
CCC(=O)NCCc1nc2ccccc2n1CC,16%,
CC(C)Oc1ccc(CNC(=O)C2CCN(c3nc4ccccc4n(C)c3=O)CC2)cc1,-5.18%,
Cc1ccc(CN(C)Cc2cc(=O)oc3cc(C)c(Cl)cc23)cc1,-11.4%,
CCc1ccc(-c2cc3c(=O)n(CC(=O)NCCCN4CCN(Cc5ccccc5)CC4)nc(C)n3n2)cc1,,20.6 µM (active)
O=C(NCCC1=CCCCC1)C1CCN(Cc2cnn(-c3ccccc3)c2-n2cccc2)CC1,,23.1 µM (active)
CC(=O)N1N=C(c2ccccc2)OC1c1cccnc1 (centres undefined),-0.38%,
COc1ccccc1CNC(=O)COc1ccc(C)nc1[N+](=O)[O-],-22.6%,
CC(C)CN(C(=O)CSc1ncnc2sccc12)C1CCS(=O)(=O)C1 (centres undefined),-4.09%,
COc1ccc(C2=NN(C(=O)c3cccnc3)C(c3ccccc3)C2)cc1 (centres undefined),-8.32%,
O=C(COC(=O)Cc1ccc(Cl)cc1Cl)NCc1ccco1,-8.95%,
Cc1cc(C(=O)OCC(=O)N2C(C)CCCC2C)c2ccccc2n1 (centres undefined),2.32%,
CN(C)Cc1c(O)ccc2c(=O)c(-c3ccccc3Cl)coc12,-11.2%,
Cc1ccccc1NC(=O)Cn1c(=O)n(Cc2ccco2)c(=O)c2ccc(C(=O)NC3CCCC3)cc21,-7.3%,
Cc1ncc2c(c1CNS(=O)(=O)N(C)C)CCN(C(=O)c1ccccc1F)C2,12.2% [at 9.04 µM],
O=C(NCCCO)/C(=C\C=C\c1ccccc1)NC(=O)c1ccccc1Cl,-12.1%,
COc1ccc(C(=O)NCC2CCCCC2)cc1S(=O)(=O)N1CCCC1,3.05%,

SMILES,"activity change, negative = growth inhibition",Potency
COc1cccc(CNc2nc3nc4c(c(=O)n3[nH]2)CCC4)c1,7.39%,
CC(C)(C)NC(=O)COC(=O)c1cc(Br)ccc1Cl,4.4%,
O=C(O)C1C2C=CC(O2)C1C(=O)Nc1ccccn1 (centres undefined),-1.18%,
CC(CCc1ccccc1)NCC(O)c1cccc([N+](=O)[O-])c1 (centres undefined),-4.34%,
CC(=O)c1ccc(S(=O)(=O)NC2CC(=O)N(c3ccc4c(c3)OCCO4)C2)cc1 (centres undefined),-2.96%,
COc1ccccc1CNC(=O)CCn1c(=O)c2ccccc2n(CC(=O)Nc2ccc(Br)cc2F)c1=O,,23.1 µM (active)
CCCS(=O)(=O)N1CCN(C(=O)c2cccs2)CC1,-5.54%,
COCCN1CCN(C(=O)c2cc(COc3ccc(F)cc3Cl)on2)CC1,-26.5%,
O=S(=O)(c1ccccc1)N1CCc2ccccc21,5.41%,
Cn1c(=O)c(-c2ccccc2)nc2cnc(N3CCNCC3)nc21,-14.6%,
C[C@H](NC(=O)c1nc[nH]c1C(=O)NCC(=O)OC(C)(C)C)C(=O)OCc1ccccc1,-15.4%,
COc1ccccc1N1CCN(c2ncnc3onc(-c4cccc(Cl)c4)c23)CC1,7.45%,
CC1=C(c2ccc(C)c(C)c2)S(=O)(=O)NC1=NCc1ccccc1Cl,-16%,
COc1cc(NC(=S)N2CCCC(C)C2)c(OC)cc1Cl (centres undefined),0.248%,
CN(C)c1ccc(/C=C/C=C/c2ccnc3ccccc23)cc1,,1.78 µM (active)
COc1cccc(NC(=O)C2C(c3ccccc3)C2(Cl)Cl)c1 (centres undefined),,29.1 µM (active)
COc1cccc(/C=N/Nc2ncc(C(F)(F)F)cc2Cl)c1O,,4.61 µM (active)
O=C(COC(=O)c1cc[n+]([O-])cc1)Nc1ccc(Cl)c(C(F)(F)F)c1,-26%,
O=C(c1cc(C2CCCCN2S(=O)(=O)c2ccccc2)on1)N1CCOCC1 (centres undefined),-14.5%,
CCc1nc2c(OCC(=O)C(C)(C)C)cccn2c1N(C)C(=O)c1ccccc1F,-21.1%,
Cc1cccn2c(=O)c(/C=C(\C#N)S(=O)(=O)c3ccc(Cl)cc3)c(N3CCC(C(N)=O)CC3)nc12,0.471%,
COc1ccc(CCNC(=O)Cn2c(=O)n(CC3CCCO3)c(=O)c3ccccc32)cc1OC (centres undefined),-1.14%,
COc1ccc(S(=O)(=O)NCC2CCCN(C(=O)c3occc3C)C2)cc1 (centres undefined),-0.797%,
CC1(C)O[C@H]2CC(=O)OCC23[C@H]2CC[C@@]4(C)[C@H](c5ccoc5)OC(=O)[C@H]5O[C@]54[C@]2(C)C(=O)C[C@@H]13 (some centres undefined),4.62%,
CCOC(=O)N1CCC(Nc2c(NCCCN3CCN(CC)CC3)c(=O)c2=O)CC1,2.44%,

SMILES,"activity change, negative = growth inhibition",Potency
Cc1ccc(S(=O)(=O)N2[C@@H](c3cccc4ccccc34)C(C(=O)O)=C[C@H]2C(C)(C)C)cc1,5.23%,
N#Cc1ccc(OCC(=O)NC(=O)NC2CCS(=O)(=O)C2)cc1 (centres undefined),-2.01%,
COc1cc(N)c(Cl)cc1C(=O)OCC(=O)c1ccc2c(c1)NC(=O)CO2,-24.7%,
O=C(NC(Nc1nc2ccc([N+](=O)[O-])cc2s1)(C(F)(F)F)C(F)(F)F)c1ccccc1,,0.461 µM (active)
CCS(=O)(=O)Nc1ccc(C2=NN(C(C)=O)C(c3cccs3)C2)cc1 (centres undefined),,4.11 µM (active)
Cc1nc2sc(C)c(C)n2c(=O)c1S(=O)(=O)NCCc1ccc(Cl)cc1,-14.2%,
COc1ccc(C(=O)NC(C)Cn2nc(C)cc2C)cc1OC1CCN(C(C)=O)CC1 (centres undefined),-1.86%,
CCOCCn1c(C(C)C)nc2ccccc21,-0.999%,
CCC1CCCCN1CCCNC(=O)C1CCC(Cn2c(=O)[nH]c3ccccc3c2=O)CC1 (centres undefined),-20.6%,
O=C(CC[C@H]1O[C@@H](n2ccc(=O)[nH]c2=O)[C@H](O)[C@@H]1O)N[C@H](Cc1ccccc1)C(=O)NCc1ccco1,7.85%,
Cc1nn(C)cc1S(=O)(=O)N1CCN(c2ccc(F)cc2)CC1,-1.16%,
Cc1ccc(C(=O)N2CCCC(c3ccccc3)=N2)cc1,1.43%,
COc1ccccc1C(=O)N(C1=NC(C)CS1)c1ccc(Cl)cc1 (centres undefined),-28.9%,
CC(C)[C@@H]1NC(=O)[C@H](Cc2ccccc2)NC(=O)[C@@H](CC(=O)O)NC(=O)CNC(=O)[C@H](CCCNC(=N)N)NC1=O,0.634%,
CCOc1ccc(-c2nonc2NC(=O)c2oc3ccc(CC)cc3c2C)cc1,,18.4 µM (active)
O=C(/C=C/Sc1ncn[nH]1)c1ccc(Cl)cc1,,2.31 µM (active)
Cc1ccc(O)c(-c2cc(C(=O)Nc3c(C)n(C)n(-c4ccccc4)c3=O)[nH]n2)c1,4.26%,
CC(C)(C)NC(=O)NC(=O)COC(=O)C1c2ccccc2Oc2ccccc21,-0.439%,
O=C(NCCc1cccc(F)c1)C1CCCN(c2nc3ccccc3s2)C1 (centres undefined),,18.4 µM (active)
COc1ccc2c(C)cc(SCC(=O)NCC3CCCO3)nc2c1 (centres undefined),-26%,
CC(=O)Nc1cccc(-c2cc(NC=O)c3ncc(-c4ccc(F)c(Cl)c4)n3c2)c1,,23.1 µM (active)
CCOC(=O)C1=C(C)c2ccccc2OC1C(=O)OCC (centres undefined),1.37%,
Cc1nonc1NC(=O)c1oc2ccccc2c1C,-11%,
COCc1[nH]nc2c1C(C1C=CCCC1)C(C#N)=C(N)O2 (centres undefined),,13 µM (active)
COc1ccccc1CNc1ncncc1-c1cccnc1,-13.3%,

SMILES,"activity change, negative = growth inhibition",Potency
Cc1cc(O)c(Sc2ccccc2)c(=O)o1,4.82%,
COc1cccc(C(=O)NCC(=O)OCc2cc(=O)n3ccsc3n2)c1,-6.31%,
O=C(NCc1ccccc1Cl)C1CCN(S(=O)(=O)c2cccc3nonc23)CC1,22.7%,
C[N+](C)(C)CCNC(=O)c1c[nH]c2ccccc12,2.23%,
CCc1nnc(NS(=O)(=O)c2ccc(N=Cc3c(C)[nH]n(-c4ccc(C)cc4)c3=O)cc2)s1,,11.6 µM (active)
CC(NCC(=O)Nc1ccccc1C(=O)NC1CC1)c1ccccc1Cl (centres undefined),1.01%,
C/C(=N\NC(=O)COc1ccc(C)cc1[N+](=O)[O-])c1ccc2c(c1)OCCO2,-29.2%,
CCCCCCCNC(=O)C1(CC2CC(c3cccc(Br)c3)=NO2)CCN(C(=O)c2cc(OCC)c(OCC)c(OCC)c2)CC1 (centres undefined),,23.1 µM (active)
CC(=O)c1ccc(N=C2SCCCN2C(=O)C2CCCCC2)cc1,-8.83%,
O=C(COC(=O)c1ccc(Br)o1)NC12CC3CC(CC(C3)C1)C2,6.98%,
O=C(CCl)Nc1cccc(CP(=O)(c2ccccc2)c2ccccc2)c1,,3.26 µM (active)
CCOC(=O)c1ccc(NC(=O)C2CC(=O)N(c3ccc4c(c3)OCCO4)C2)cc1 (centres undefined),-27%,
CCOC(=O)C1(Cc2ccccc2C)CCCN(S(C)(=O)=O)C1 (centres undefined),-19%,
CCCCn1c(N)c(N(CCC(C)C)C(=O)COC(=O)c2ccc(CC)cc2)c(=O)[nH]c1=O,-20.8%,
Cc1c(CC(=O)NCCCCCC(=O)O)c(=O)oc2cc3occ(-c4ccccc4)c3cc12,11.6%,
O=C(COC(=O)c1cccc(Cl)c1Cl)NC1CCCCCC1,-6.28%,
CC(C)=CC1C(C(=O)O)C1(C)C (centres undefined),-2.77%,
Cc1ccc(-n2cc(CN(C)Cc3nccn3C)c(-c3cccc(C)c3)n2)cc1,,20.6 µM (active)
COc1cc(C=O)c(Br)cc1OCC(=O)NCc1ccccc1,-6%,
CC(=O)OC1CCC2(O)CC1(C)CCC1C2CC1(C)C (centres undefined),-0.352%,
CCOC(=O)C(C)Oc1cccc2c(=O)n(CC(=O)N3CCc4ccccc43)ccc12 (centres undefined),-24.8%,
CCc1cccc(C)c1NC(=O)COC(=O)CNC(=O)c1cccs1,12.8%,
O=C(N/N=C/c1ccsc1)c1cc(O)cc(O)c1,17.2%,
COc1ccc(CNC(=O)c2ccc3oc(C(C)C)nc3c2)cc1,-27%,

# From PubChem BioAssay AID686979 (National Center for Advancing Translational Sciences (NCATS), 2013)
